Many of the other results were omitted from the sample, so hits are more common in it than they were.
FBPA Giardia inh: inhibitors of Giardia lamblia fructose-1,6-bisphosphate aldolase. AID 2451. 0.71% of 290,000 active. purified Giardia FBPA. Potency, µM (series often up to 59.6 µM), hits mostly inhibitors. A8B2U2; further: nearly all actives have a fitted effect of over 55% in size
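40 nM FBPA preincubated 10 min at RT with compound (up to 57.5 uM final), then substrate plus GAPDH/TPI/NAD/arsenate coupling and diaphorase/resazurin added. Fluorescence read after 20 min at RT, 525/598 nm.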
Shiga inhibitor: inhibitors of Shiga toxin in Vero cells | inhibition, % at 38.7 µM | AID 2315 | Vero cells, Shiga toxin protein synthesis inhibition reporter | 9.2% of 290,000 active; in the data active means inhibition mostly above about 28%, no sharp cut-off; inactive means mostly below about 43%
Tb PYK inh: blocks Trypanosoma brucei pyruvate kinase | Q57TT1 | 0.12% of 410,000 active | AID 624173 | Potency, µM (top dose mostly 76.8 µM), actives largely listed as inhibitors | TbPYK enzyme, Kinase-Glo Plus ATP luminescence, 45 min; further: nearly all actives have a fitted effect of over 50% in size
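In this concentration-response screen, enzyme-free wells defined baseline while DMSO plates tracked drift. Each reaction combined TbPYK, substrate, compound and 130 uM ADP for 45 min at room temperature. Kinase-Glo Plus luminescence gave the signal.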
LmPK inhibitor: blocks Leishmania mexicana pyruvate kinase activity. Potency, µM (highest dose often 57.5 µM), hits mostly inhibitors. purified LmPK, Kinase-Glo ATP luminescence, 1 h. 0.37% of 290,000 active
Target sequence (Q27686 whole entry, looked up): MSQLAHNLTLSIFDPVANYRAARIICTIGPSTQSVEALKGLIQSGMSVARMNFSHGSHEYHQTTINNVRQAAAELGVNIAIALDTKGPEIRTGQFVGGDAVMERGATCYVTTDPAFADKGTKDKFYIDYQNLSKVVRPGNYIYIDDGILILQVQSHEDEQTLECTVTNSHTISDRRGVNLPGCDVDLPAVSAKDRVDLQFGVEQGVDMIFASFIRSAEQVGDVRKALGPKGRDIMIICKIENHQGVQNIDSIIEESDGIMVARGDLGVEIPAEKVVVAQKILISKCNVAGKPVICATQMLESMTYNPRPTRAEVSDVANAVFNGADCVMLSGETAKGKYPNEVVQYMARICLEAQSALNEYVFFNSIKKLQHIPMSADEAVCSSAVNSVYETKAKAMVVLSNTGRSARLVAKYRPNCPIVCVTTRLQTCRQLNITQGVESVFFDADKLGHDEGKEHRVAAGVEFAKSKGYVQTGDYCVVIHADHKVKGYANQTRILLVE
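qHTS format; LmPK 0.1 nM; substrates PEP 0.5 mM and ADP 0.1 mM. One-hour room-temperature incubation, then coupled luciferase luminescence; 0.5 nM enzyme wells mark activation.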
Sm TGR inh: S. mansoni TGR enzyme inhibition; purified TGR, DTNB reduction, TNB absorbance 405 nm; Potency, µM (highest dose often 114 µM), most hits filed as inhibitors; 3% of 360,000 active; Q962Y6; further: nearly all actives have a fitted effect of over 60% in size
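TGR 20 nM + NADPH 100 uM (dispensed conc.), cpd preinc 15 min RT; start with NADPH (500 uM addition) then DTNB (15 mM addition). Kinetic TNB absorbance, 405 nm filter. Four-parameter Hill fit across titration.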
CHX counter: counter-screen for Shiga toxin inhibitors: cycloheximide protein synthesis inhibition; AID 2314; 12% of 300,000 active; max response, %; cell reporter, cycloheximide protein synthesis inhibition counterscreen; in the data active means max response mostly above about 13%, no sharp cut-off; inactive means mostly below about 14%; further: read at 38.3 µM for the half of the compounds with a filed dose
Hits are given with their value; . = inactive; ? = inconclusive; / = no result given; + = active, no number; ! = repeats disagree; [ ] = dose if it differs, or a comment. Unless noted, the call rests on the fitted dose curve; in most records, active means well fitted curve in the direction sought with a large enough effect; inconclusive means small, poorly fitted or top-dose-only effect, or another doubt; inactive means no such curve, though single readings can be large; an effect the other way counts as inactive or inconclusive.

SMILES | FBPA Giardia inh | Shiga inhibitor | Tb PYK inh | LmPK inhibitor | Sm TGR inh | CHX counter
O=C1N/C(=C/c2ccc(N3CCOCC3)o2)C(=O)N1c1ccccc1 | ? | . | ? | . | 8.9µM | 20
O=C(Oc1ccc2[nH]cc(CCN3C(=O)c4ccccc4C3=O)c2c1)c1ccco1 | . | . | . | . | . | 27
O=C(c1ccco1)N1N=C(c2ccc(Cl)cc2)CC1c1ccco1 (configuration not stated) | . | . | . | . | . | .
O=C(NC(=S)Nc1ccc(S(=O)(=O)Nc2nccs2)cc1)c1cccnc1 | . | . | . | . | 12.6µM | .
COc1cccc(Nc2cc(C)nc3ccccc23)c1 | . | . | . | . | . | .
CCOc1ccc2nc(NC(=O)c3cccn(Cc4ccc(C)cc4)c3=O)sc2c1 | / | / | . | / | . | /
C/C=C/C=C/C(=O)[C@@H]1[C@@H]([C@]2(C)OC(=O)C(C)=C2O)[C@H]2/C(=C(O)/C=C/C=C/C)C(=O)[C@]1(C)C(=O)C2(C)O (some centres not stated) | . | . | . | . | 10µM | .
c1ccc(-c2cn3nc(-c4ccccc4)cnc3n2)cc1 | . | + | . | . | . | 49
COc1cccc(CNC(=O)Cn2c(=O)oc3cc(S(=O)(=O)N4CCCC4)ccc32)c1 | / | / | . | / | . | /
Cc1cc(C(=O)Nc2ccc(F)cc2F)on1 | . | . | . | . | . | 15
O=C(CSc1nnc(NC(=O)c2ccccc2Cl)s1)Nc1ccc2c(c1)oc1ccccc12 | . | 54 | / | . | . | 34
O=C(NCc1ccc(F)cc1)c1ccc2c(c1)nc1n2CCCCC1 | / | / | . | / | . | /
Nc1nc(SCn2nnc3ccccc3c2=O)n[nH]1 | . | . | . | . | / | .
Clc1ccccc1CNCC1CCC(CNCc2ccccc2Cl)CC1 (configuration not stated) | . | / | / | / | / | /
O=C(N/N=C/c1cn[nH]c1-c1ccccc1)c1ccco1 | . | 72.4 | . | . | / | 26.4
O=C(COC(=O)c1cc(F)cc(F)c1)NCCCc1ccccc1 | . | . | . | . | . | .
O=[N+]([O-])c1ccc(-c2nc(-c3ccncc3)no2)cc1 | . | 37 | . | . | . | 18
N#CC(c1ccccc1)C1CCN(Cc2ccccc2)CC1 (configuration not stated) | . | . | . | . | 89.1µM | .
COc1cccc(C(=O)NNC(=O)c2cccc3ccccc23)c1 | / | / | . | / | / | /
CCOC(=O)C1CCCN(C(=O)Cn2ncn3c(cc4sc(CC)cc43)c2=O)C1 (configuration not stated) | / | / | . | / | . | /
Cc1ccc2nc(NC(=O)C3CCN(S(=O)(=O)c4cc([N+](=O)[O-])ccc4Cl)CC3)sc2c1 | . | + | . | . | . | 13
O=C(Nc1ccc(Cl)cc1[N+](=O)[O-])c1ccc2c(c1)OCCO2 | . | 67 | . | . | . | 40
Cc1ccc(-n2nc(-c3ccccc3)cc2Nc2ccccc2N)cc1 | . | . | . | . | . | .
COC1=C(Nc2ccc(C)cc2)C(=O)c2ccccc2C1=O | ? | 102 | . | . | . | 53
Cc1cc(/C=C2\SC(=S)NC2=O)c(C)n1-c1cccc(O)c1 | . | 64.5 | . | . | . | 40.9
SMILES | FBPA Giardia inh | Shiga inhibitor | Tb PYK inh | LmPK inhibitor | Sm TGR inh | CHX counter
CCCN(CCC)C(=O)CC(c1ccc(F)cc1)c1ccco1 (configuration not stated) | . | . | . | . | 11.2µM | .
Cc1cc(NC(=O)CSc2cn(CC(=O)N(C(C)C)C(C)C)c3ccccc23)no1 | . | . | . | . | . | .
COc1ccccc1-c1noc2ncnc(Nc3cccc(C)c3C)c12 | . | . | . | . | . | .
C/C(N)=C(/C#N)C(=O)CSc1nnc(Nc2ccccc2C)s1 | . | 51 | . | . | . | 46
COc1ccc(/C=N/NC(=O)c2cccnc2)c2ccccc12 | . | . | . | . | . | .
CC(C)c1nn2c(=O)cc(COC(=O)c3cccc(NC(=O)c4cccs4)c3)nc2s1 | / | / | . | / | . | /
COCc1cc(C)nc(SCC(=O)Nc2ccc3c(c2)OCO3)c1C#N | . | . | . | . | . | .
O=C1CC(Nc2ccc(N3CCOCC3)cc2)C(=O)N1c1cccc(C(F)(F)F)c1 (configuration not stated) | . | . | . | . | 28µM | .
Cc1cc(C)c(C(=O)CSc2nnc(N)s2)c(C)c1 | . | . | . | . | . | .
COCCn1c(C)cc(O)c(C(c2ccccc2OC)N2CCN(c3ccccc3)CC2)c1=O (configuration not stated) | / | / | . | / | 3.55µM | /
C/C(=N\N=C1\NC(=O)CC(C(=O)O)S1)c1cccs1 (configuration not stated) | . | . | . | . | . | .
C/C=C/C(=O)[C@@H](C)[C@@H](/C=C/C[Si](C)(C)C)C(C)C | . | . | / | / | / | .
O=C(/C=C/c1ccc(Cl)c(Cl)c1)N1CCOCC1 | . | 104 | . | . | . | 24
O=C(COc1ccc(Cl)cc1Cl)N(c1ccccn1)C1CCCCC1 | . | . | . | . | . | 30.3
Cc1cc(/C=C2\C(=O)NC(=O)N(Cc3ccco3)C2=O)c(C)n1-c1ccc(O)cc1 | . | . | . | . | ? | 17
COc1ccc(OC)c(NC(=O)c2nc(S(=O)(=O)Cc3ccccc3)ncc2Cl)c1 | / | . | . | . | 3.2µM | .
O=c1c2ccccc2sc2ccc(Cl)cc12 | . | . | . | . | . | .
COc1ccc(N2CCN(CC(=O)c3ccccc3)CC2)cc1 | . | . | . | . | 13µM | .
c1ccc(-c2ccc(N3CCCC4(CCNCC4)C3)cc2)cc1 | . | / | . | / | / | /
CCOC(=O)N1CCN(C(=O)C2COc3ccccc3O2)CC1 (configuration not stated) | . | . | . | . | . | .
Cc1occc1C(=O)NNC(=S)NCc1ccc(Cl)cc1 | . | . | . | . | . | 28
Cc1cccc(-n2ncc3c(NCCN4CCOCC4)ncnc32)c1 | . | . | . | . | . | .
C=CCN=C1N[C@@H](c2ccc(Br)cc2)C(C(=O)OC)=C(C)N1Cc1ccccc1 | . | . | / | . | . | .
CNC(=S)Nc1ccc([N+](=O)[O-])c(C)c1 | . | . | . | . | 39.8µM | .
COc1cc(CNCc2cccs2)ccc1OCc1cccs1 | . | . | . | . | . | .
SMILES | FBPA Giardia inh | Shiga inhibitor | Tb PYK inh | LmPK inhibitor | Sm TGR inh | CHX counter
O=C(NNC(=O)c1ccccc1O)c1ccc(Br)cc1 | . | / | . | . | . | 44
C=CCc1cccc(CNc2cnc3ccccc3c2)c1O | . | 20.5 | . | . | . | 17.2
O=C1C(=Cc2ccccc2[N+](=O)[O-])Cc2ccccc21 | / | / | . | / | / | /
CC(=O)c1cccc(NC(=O)CSc2nnc3ccc(-c4ccc(Cl)cc4)nn23)c1 | / | / | . | / | . | /
CCC(=O)n1nc(-c2ccc(OC)cc2)nc1NCc1cccs1 | . | . | . | . | . | .
CC(=O)Nc1ccc(NC(=O)c2ccc(-c3ccc([N+](=O)[O-])cc3)o2)cc1 | . | . | . | . | . | .

Assay outcomes from PubChem BioAssay.
